HIF activator: HIF pathway transcriptional activation; U2OS HRE-luciferase reporter, luminescence; normalized: DMSO 0%, desferrioxamine 100%; activation, % at 7.5 µM (by protocol); actives 0.32% (n = 300,000); AID 1910;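 active = mean activation of at least 10% of the iron chelator positive control signal, with at least half of replicates also reaching 10%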
SUMO Mot1 rescue: inhibitors of SUMOylation pathway: yeast Mot1-301 growth rescue. S. cerevisiae Mot1-301 growth rescue, ATP luminescence, 38.5C; percent above DMSO median, 100 means doubled. growth rescue, % at 18.8 µM. actives 1% (n = 320,000);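 active = every valid replicate shows activation above 250% relative to neutral control wells; inactive = the rest, any valid replicate at or below 250%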;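 also: OY570 slx delta 5 strain wells were the positive control but not used for scaling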
PfM18AAP inh: PfM18AAP enzyme inhibition | actives 1.2% (n = 290,000) | recombinant PfM18AAP, H-Glu-NHMec fluorogenic cleavage | inhibition, % at 7.35 µM;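 active = inhibition above the campaign mean inhibition over all tested compounds plus 3 SD, cut at about 28% in these data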;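 also: 0% = plate median of test compound wells and 100% = 2 mM ZnCl2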
ALR inh: blocks human ALR sulfhydryl oxidase activity. purified ALR, DTT oxidation, H2O2 HRP-luminol luminescence. actives 3.8% (n = 290,000). inhibition, % (test concentration not listed). AID 485317. P55789;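 active = mean replicate inhibition above about 79%, with every replicate also reaching it, limit read from the data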
Target sequence (P55789 whole entry, looked up): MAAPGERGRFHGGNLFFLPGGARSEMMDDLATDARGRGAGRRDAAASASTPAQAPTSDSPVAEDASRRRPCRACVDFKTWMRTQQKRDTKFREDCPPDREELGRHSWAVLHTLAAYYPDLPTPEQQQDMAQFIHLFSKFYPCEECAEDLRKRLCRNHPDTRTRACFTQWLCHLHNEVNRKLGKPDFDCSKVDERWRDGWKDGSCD
The depositor's hits bear a star; i = inactive; . = not tested or not shown. Compounds with a hit are over-represented: about 5.3% of the library has one in this group of screens.

SMILES	HIF activator	SUMO Mot1 rescue	PfM18AAP inh	ALR inh
O=C(NC(=S)NCc1nc2ccccc2[nH]1)c1ccc(F)cc1	3.4	16.0	-10.7	75.7*
Cc1ccn(Cc2n[nH]c(=S)n2Cc2ccccc2)n1	-0.2	-21.9	4.6	91.2*
CCCC(=O)NCc1ccc2c(c1)cc(C)n2C	0.0	2.6	6.5	-23.7
Cc1nc(C(=O)NNC(=O)c2ccc(C(F)(F)F)cc2)cs1	0.1	-14.6	0.3	-5.7
COc1cc(/C=N/NS(=O)(=O)c2ccc(C)c([N+](=O)[O-])c2)cc([N+](=O)[O-])c1O	-0.6	6.2	8.6	93.4*
N#Cc1c(NC(NC(=O)c2ccco2)C(=O)c2ccccc2)sc2c1CCCC2 (centres undefined)	-1.0	5.6	22.5	1.8
Cc1ccc(-n2c(-c3ccccc3)n[nH]c2=S)cc1	0.3	2.6	12.0	12.1
CCCn1ncc2c(Nc3ccc(C)c(C)c3)ncnc21	4.6	-17.4	2.4	95.7*
CC(C)(C)NC(=O)C(=O)NCCC1=CCCCC1	1.0	-16.3	1.4	-2.7
Cc1c(C(=O)N2CCCCC2CCN2CCCC2=O)oc2c(F)cccc12 (centres undefined)	-0.5	-2.8	-8.0	1.2
COc1ccc(C(CC(=O)Nc2ccccc2OC)n2cccc2)cc1 (centres undefined)	152.3*	-10.6	-10.3	0.2
Cc1ccc2nc(-c3cccc(S(=O)(=O)N4CC(C)OC(C)C4)c3)cn2c1 (centres undefined)	0.7	134.7	3.5	98.1*
O=C(NCc1n[nH]c(=S)n1-c1ccc(Br)cc1)c1ccc(S(=O)(=O)N2CCOCC2)cc1	0.4	66.0	28.5*	24.8
O=C1NN(c2ccccc2)C(=O)/C1=C\c1cccc(OC(=O)c2cccs2)c1	-0.2	20.0	1.0	89.1*
COc1ccc(-c2cccc(NC(=O)c3ccc4c(c3)OCO4)c2)nn1	0.0	-8.3	.	-10.4
N/C(=N\OC(=O)c1cccs1)c1ccccc1	3.5	7.6	0.1	-7.7
O=C(CCNC(=O)c1ccc([N+](=O)[O-])cc1)Nc1cccc(S(=O)(=O)N2CCCCCC2)c1	.	-7.6	.	-1.3
CC(C)COc1cccc(C(=O)NNC(=O)C2COc3ccccc3O2)c1 (centres undefined)	25.5*	-14.9	-8.6	1.1
COc1cccc(/C=N/NC(=O)C(C)n2nc(C)c([N+](=O)[O-])c2C)c1O (centres undefined)	8.5	17.6	6.8	40.9
CCCCS(=O)(=O)/C=C\C=C/S(=O)(=O)CCCC	-4.2	155.7	-42.3	98.3*
CC1CCCC(NC(=O)CSc2nncs2)C1C (centres undefined)	.	4.6	.	0.5
CC1CCCN(C(=S)Nc2ccc(Nc3ccccc3)cc2)C1 (centres undefined)	1.5	8.5	4.8	99.3*
COC(=O)N[C@H](CC(C)=O)c1ccccc1	-0.5	3.3	4.2	-0.5
COc1ccc(-c2cn[nH]c2-c2ccc(OC)cc2O)cc1	0.1	-18.1	3.9	96.9*
COc1ccc(Nc2cc(C)c3c(O)cccc3n2)cc1	2.1	-0.5	-4.6	83.7*
SMILES	HIF activator	SUMO Mot1 rescue	PfM18AAP inh	ALR inh
On1c(-c2ccccc2Cl)nc2ccccc21	0.3	-1.7	0.7	-1.7
CCCCn1c(NCCO)nc2ccccc21	0.2	0.7	-1.7	97.8*
O=C(CN1CCCCC1)NNc1nc(-c2ccccc2)c2cc(Cl)ccc2n1	-1.6	-17.1	-3.2	10.3
O=c1ccc(N=Nc2ccccc2)ccc1O	0.5	12.0	16.5	98.0*
C=CCn1c(N)cc(=O)nc1SCC(=O)Nc1ccc(C)cc1	-0.6	-11.3	-11.8	98.6*
COc1cccc(N2CCN(C(=O)c3ccc(CS(=O)Cc4ccc(C)cc4)o3)CC2)c1 (centres undefined)	0.3	72.0	3.2	79.5*
CCCCC(=O)NC(c1ccccc1Cl)c1ccc2cccnc2c1O (centres undefined)	128.1*	2.7	3.0	.
CC1CCN(Cc2c(C(=O)N/N=C/c3ccc(OC(C)C)cc3)nnn2-c2nonc2N)CC1	-0.2	230.9	-3.5	-0.7
C#CCn1c(=NC(=O)CSC(C)=O)sc2cc(F)ccc21	-0.1	18.4	0.9	97.4*
COc1ccccc1N1CCN(CC(=O)N2N=CCC2c2ccccc2)CC1 (centres undefined)	-0.4	-4.8	-2.9	22.4
CCCCCCCCCn1c2c(c(=N)c3c1CCC3)CCC2	-1.7	483.1*	-5.0	-24.4
CC(C)(C)c1csc(NC(=O)c2c(F)c(F)c(F)c(F)c2F)n1	0.1	-13.0	4.0	97.7*
Nc1ccc(Sc2ccccc2CC(=O)O)cc1	0.0	131.6	-4.0	98.9*
O=C(N/N=C/c1cc(Br)cc(Br)c1O)c1ccncc1	12.8*	13.4	4.2	14.3
CCCN(CCC)CCNC(=S)Nc1ccc2nc3n(c(=O)c2c1)CCCCC3	-0.1	2.1	-4.0	12.5
Cc1ccc(NC(=S)N2CCCC(c3nc4ccccc4[nH]3)C2)cc1 (centres undefined)	0.5	522.7*	2.0	-4.0
O=C(NCC(c1ccco1)N1CCOCC1)C1CCCCC1 (centres undefined)	0.1	-7.3	.	1.7
COc1cc(/C=N/N=C2/C(=O)Nc3ccccc32)cc(OC)c1O	-0.2	-0.7	20.7	95.4*
CCOc1ccccc1N1C(=O)CC(N(O)c2ccccc2)C1=O (centres undefined)	-0.4	3.9	-5.9	95.3*
Cc1c(CC(=O)O)c(=O)oc2c(C)c(OCc3ccccc3)ccc12	-0.5	-8.2	-14.8	-0.6
CN(CC(=O)O/N=C(\N)c1ccccn1)S(=O)(=O)c1ccc(Br)cc1	0.1	164.1	-14.7	-5.8
CC(=O)NC1C(=O)N=C(SC(C)C(=O)Nc2cccc(Cl)c2)NC1=O (centres undefined)	0.0	48.2	3.7	97.7*
O=C(COC(=O)c1ccc(CO)cc1)Nc1ccc2ccccc2c1	.	-0.4	.	-7.2
CCc1ccc(N=C2NC(=O)/C(=C/c3ccc(OCC(=O)O)cc3)S2)cc1	-0.2	-1.5	-3.2	98.2*
O=c1[nH]cccc1-c1nc2ccccc2n1Cc1cccc(F)c1	-0.2	-7.2	0.8	-6.2
SMILES	HIF activator	SUMO Mot1 rescue	PfM18AAP inh	ALR inh
O=C(CCc1c[nH]c2ccccc12)N1CCN(c2ccc(O)cc2)CC1	0.2	10.6	30.6*	-8.1
CCn1ccnc1CN(C)Cc1nc(Cc2cccc(C(F)(F)F)c2)no1	-0.2	-9.1	0.9	0.7
CCCC(C)C(=O)Nc1ncc(S(=O)(=O)c2ccc([N+](=O)[O-])cc2)s1 (centres undefined)	0.0	3.3	0.8	-7.0
O=c1c2ccccc2sn1-c1ccc(S(=O)(=O)N2CCCCC2)cc1	-0.1	-36.4	12.4	-1.9
C=CCn1c(CCSCc2ccccc2)n[nH]c1=S	-0.1	-11.4	21.2	94.4*
CCOc1ccc(N=c2oc3cc(O)ccc3cc2C(=O)NCC2CCCO2)cc1 (centres undefined)	-0.2	356.7*	3.8	-6.5
O=C(Nc1cnn(C23CC4CC(CC(C4)C2)C3)c1)c1cc(-c2ccccc2)on1	0.0	2.3	1.2	0.3
